The campaign covered roughly 310,000 compounds. About 14,000 (4.5%) showed an effect of 50% or more. Effects have a minus sign here. The sample holds strong results, similar compounds and a random draw of the others, so the mix is not that of the screen.
Target: human ether-à-go-go-related gene (hERG) potassium channel (human, UniProt Q12809)
Test: primary screen, population patch clamp on CHO cells stably expressing hERG; higher = less effect of the substance
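Further: peak tail current of the secondary pulse compared with the same well before compound.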

Chain of human ether-à-go-go-related gene (hERG) potassium channel (Q12809 whole entry, looked up): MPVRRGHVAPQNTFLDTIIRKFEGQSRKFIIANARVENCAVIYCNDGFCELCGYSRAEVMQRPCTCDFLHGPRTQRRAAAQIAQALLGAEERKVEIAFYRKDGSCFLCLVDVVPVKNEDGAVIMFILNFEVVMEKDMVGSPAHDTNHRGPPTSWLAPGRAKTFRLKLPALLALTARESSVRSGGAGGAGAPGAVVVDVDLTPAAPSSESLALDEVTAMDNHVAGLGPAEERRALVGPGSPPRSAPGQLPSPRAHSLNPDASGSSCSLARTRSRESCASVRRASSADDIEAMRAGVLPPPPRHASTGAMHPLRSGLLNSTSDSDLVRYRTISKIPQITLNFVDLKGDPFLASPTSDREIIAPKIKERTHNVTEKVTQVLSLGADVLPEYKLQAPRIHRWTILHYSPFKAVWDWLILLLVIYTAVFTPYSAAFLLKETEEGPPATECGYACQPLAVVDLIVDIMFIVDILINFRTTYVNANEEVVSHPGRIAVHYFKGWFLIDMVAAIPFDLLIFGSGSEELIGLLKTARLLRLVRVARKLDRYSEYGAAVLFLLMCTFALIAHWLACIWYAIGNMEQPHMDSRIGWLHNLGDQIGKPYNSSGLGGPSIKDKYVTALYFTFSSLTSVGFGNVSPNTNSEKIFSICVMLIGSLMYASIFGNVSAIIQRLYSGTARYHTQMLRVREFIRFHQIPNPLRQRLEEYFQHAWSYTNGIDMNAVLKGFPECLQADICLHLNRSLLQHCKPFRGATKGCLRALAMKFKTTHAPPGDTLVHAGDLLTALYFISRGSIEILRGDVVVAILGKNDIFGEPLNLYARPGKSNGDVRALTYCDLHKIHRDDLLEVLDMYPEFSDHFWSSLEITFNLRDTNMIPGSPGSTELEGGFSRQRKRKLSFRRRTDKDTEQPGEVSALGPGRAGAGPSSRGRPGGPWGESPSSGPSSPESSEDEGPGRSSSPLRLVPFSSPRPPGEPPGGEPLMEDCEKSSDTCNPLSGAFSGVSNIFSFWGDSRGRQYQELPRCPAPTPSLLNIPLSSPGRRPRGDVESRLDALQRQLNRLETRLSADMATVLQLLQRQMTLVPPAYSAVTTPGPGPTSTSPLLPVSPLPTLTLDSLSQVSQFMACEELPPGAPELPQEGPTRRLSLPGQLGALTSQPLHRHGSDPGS

Compared with `CCc1nc2ccccc2n1Cc1ccc(F)cc1`, `Cc1nc2ccccc2c(=O)n1Cc1ccco1` is lower in “hERG current change (%, negative = inhibition) at 10uM” value: -0.73% for the first, -7.41% for the second.

Going from `O=C1c2ccccc2C(=O)N1Cc1nc2ccccc2c(=O)n1Cc1ccco1` to `O=C1c2ccccc2C(=O)N1CCc1nc2ccccc2c(=O)n1Cc1ccco1`, the “hERG current change (%, negative = inhibition) at 10uM” value falls from 21.3% to -61.8%.

First: O=C1c2ccccc2C(=O)N1CCCn1ccnc1
Second: O=C1c2ccccc2C(=O)N1CCc1nc2ccccc2c(=O)n1CCCn1ccnc1
The “hERG current change (%, negative = inhibition) at 10uM” value of the first is higher: 17.1% for the first, -62.5% for the second.

First: O=C1c2ccccc2C(=O)N1CCCc1nc2ccccc2c(=O)n1CCCn1ccnc1
Second: CCC(c1nc2ccccc2c(=O)n1CCCn1ccnc1)N1C(=O)c2ccccc2C1=O (stereo not drawn)
The “hERG current change (%, negative = inhibition) at 10uM” value of the first is lower: -65% for the first, -38.8% for the second.

First: Cc1nc2ccccc2c(=O)n1CCCn1ccnc1
Second: O=C1c2ccccc2C(=O)N1CCCc1nc2ccccc2c(=O)n1-c1cccnc1
The “hERG current change (%, negative = inhibition) at 10uM” value of the first is higher: -17% for the first, -39.7% for the second.

Compared with `COc1ccc(N2C(=O)c3ccccc3NC2c2ccc(OC)c(CSc3ccccn3)c2)cc1` (stereo not drawn), `CCOc1ccccc1N(CC(=O)Nc1ccc(OC)cc1OC)S(=O)(=O)c1ccccc1` is higher in “hERG current change (%, negative = inhibition) at 10uM” value: 2.62% for the first, 14.6% for the second.

Going from `COc1cc(C(=O)NCCSc2ccc(Cl)cc2)cc(OC)c1OC` to `COc1cc(OC)c(NC(=O)CS(=O)(=O)Cc2nc(-c3ccc(C)cc3)oc2C)cc1Cl`, the “hERG current change (%, negative = inhibition) at 10uM” value rises from -3.08% to 11.5%.

Compared with `CC(OC(=O)C1=COCCO1)C(=O)NC1CCCCC1C` (stereo not drawn), `N#C/C(=C\c1c(N2CCC(C(N)=O)CC2)nc2ccccn2c1=O)C(=O)NC1CCCCC1` is higher in “hERG current change (%, negative = inhibition) at 10uM” value: 12.7% for the first, 20.9% for the second.

Compared with `Cc1ccc(CNC(=O)COC(=O)c2ccc(Cl)c(N)c2)cc1`, `COc1ccc(NC(=O)C(CC(=O)O)Cc2ccc(Cl)cc2)cc1` (stereo not drawn) is higher in “hERG current change (%, negative = inhibition) at 10uM” value: -3.37% for the first, 11.9% for the second.

First: CN(C)C(=O)COC(=O)[C@H](Cc1ccccc1)NC(=O)c1ccco1
Second: O=C(Cc1ccccc1)NNC(=O)c1ccccc1C(=O)O
The “hERG current change (%, negative = inhibition) at 10uM” value of the first is higher: 7.23% for the first, -5.66% for the second.

Compared with `Cc1cnc(C(=O)OCC(=O)N2CCN(S(=O)(=O)c3ccc(Cl)cc3)CC2)cn1`, `Cc1noc(C)c1S(=O)(=O)N1CCN(c2ccc(Cl)cc2)CC1` is lower in “hERG current change (%, negative = inhibition) at 10uM” value: 4.81% for the first, -6.26% for the second.

Compared with `CCOC(=O)c1c(CN2CCOCC2)n(C)c2cc(Br)c(O)c(CN(C)C)c12.Cl`, `CCOC(=O)c1c(CN2CCOCC2)n(C)c2cc(Br)c(O)c(CN(C)C)c12` is lower in “hERG current change (%, negative = inhibition) at 10uM” value: -26.6% for the first, -27.4% for the second.

First: CCOC(=O)c1c(CN2CCCCC2)n(C)c2cc(Br)c(O)c(CN(C)C)c12
Second: CCOC(=O)c1c(CSc2cccs2)n(C)c2cc(Br)c(O)c(CN(C)C)c12.Cl
The “hERG current change (%, negative = inhibition) at 10uM” value of the first is higher: -19% for the first, -68.3% for the second.

Compared with `CCOC(=O)c1c(CSc2ccc(C)cc2)n(C)c2cc(Br)c(O)c(CN(C)C)c12.Cl.O`, `CCOC(=O)c1c(CSc2ccccc2)n(C)c2cc(Br)c(O)c(CN(C)C)c12` is lower in “hERG current change (%, negative = inhibition) at 10uM” value: -54.9% for the first, -68.5% for the second.

Compared with `CCOC(=O)c1c(CSc2ccccc2)n(C)c2cc(Br)c(OC)c(O)c12`, `CCOC(=O)c1c(CSc2ccccc2)n(C)c2ccc(O)cc12` is higher in “hERG current change (%, negative = inhibition) at 10uM” value: 16.2% for the first, 21.3% for the second.

Compared with `CCOC(=O)c1c(CN(C)C)n(C)c2ccc(OC(C)=O)cc12.Cl`, `CCOC(=O)c1c(CSc2ccsc2)n(C)c2cc(Br)c(O)c(CN(C)C)c12.Cl` is lower in “hERG current change (%, negative = inhibition) at 10uM” value: -41.3% for the first, -84.2% for the second.

First: CCOC(=O)c1c(CS(=O)(=O)c2ccccc2)n(C)c2cc(Br)c(O)c(CN(C)C)c12
Second: CCOC(=O)c1c(C)n(C)c2cc(Br)c(O)c(O)c12
The “hERG current change (%, negative = inhibition) at 10uM” value of the first is lower: -50.4% for the first, 8.12% for the second.

Compared with `COc1ccc(C2SCCN2S(=O)(=O)c2ccccc2)cc1` (stereo not drawn), `COc1ccc(N2CCN(c3nc4ccccn4c(=O)c3/C=C(\C#N)S(=O)(=O)c3ccccc3)CC2)cc1` is higher in “hERG current change (%, negative = inhibition) at 10uM” value: -4.42% for the first, -2.49% for the second.

First: O=C(Nc1cc2c3c(c1)CC(=O)N3CCC2)c1ccccc1F
Second: O=C(CNC(=O)c1ccccc1F)OCc1csc(-c2ccccc2)n1
The “hERG current change (%, negative = inhibition) at 10uM” value of the first is lower: 0.297% for the first, 14.6% for the second.

First: COc1cc(O)oc1C=Nc1ccccc1
Second: COc1ccc2c(c1)C(=O)[C@H](O)[C@@H](c1ccc(OC)c(Br)c1)O2
The “hERG current change (%, negative = inhibition) at 10uM” value of the first is lower: -18.3% for the first, 12.9% for the second.

Compared with `CCSc1nnc(-c2cccs2)o1`, `COCc1nnc(NC(=O)CCCOc2ccccc2OC)s1` is lower in “hERG current change (%, negative = inhibition) at 10uM” value: 10.1% for the first, 9.6% for the second.

Going from `O=C(c1ccc2snnc2c1)N1CCSCC1` to `Cc1ccc(C(=O)N2CCN(c3ccccc3)CC2)cc1C`, the “hERG current change (%, negative = inhibition) at 10uM” value rises from 4.21% to 4.41%.

First: N#Cc1ccc(CSc2nnc(NC(=O)c3ccc(=O)[nH]c3)s2)cc1
Second: CCc1cc2cc(C(=O)Nc3ccc(F)cc3)sc2s1
The “hERG current change (%, negative = inhibition) at 10uM” value of the first is higher: 3.51% for the first, 3.32% for the second.

Compared with `Cc1ccc(C(=O)c2cn[nH]c2-c2ccccc2O)cc1`, `O=C(O)c1ccc2c(c1)S(=O)(=O)c1ccccc1C2=O` is higher in “hERG current change (%, negative = inhibition) at 10uM” value: 14.4% for the first, 17% for the second.

First: COC(=O)c1cc(O)cc(OC)c1C(=O)c1c(O)cc(C)cc1O
Second: COc1cc(NC(=O)COC(=O)CNC(=O)c2ccc(C)s2)cc(OC)c1
The “hERG current change (%, negative = inhibition) at 10uM” value of the first is higher: 4.87% for the first, 4.76% for the second.

First: Cc1cc(O)c(/C=N/Nc2cccc(Cl)c2)c(=O)o1
Second: COc1ccc2c(CCNC(=O)c3ccco3)c[nH]c2c1
The “hERG current change (%, negative = inhibition) at 10uM” value of the first is higher: 1.55% for the first, -1.53% for the second.

Going from `Cc1ccc(S(=O)(=O)/C(C#N)=C/c2c(N3CCC(C(N)=O)CC3)nc3ccccn3c2=O)cc1` to `N#C/C(=C\c1c(N2CCC(C(N)=O)CC2)nc2ccccn2c1=O)S(=O)(=O)c1ccc(Cl)cc1`, the “hERG current change (%, negative = inhibition) at 10uM” value falls from -55.3% to -70.9%.

Compared with `Cc1ccc(S(=O)(=O)/C(C#N)=C/c2c(N3CCN(Cc4ccccc4)CC3)nc3ccccn3c2=O)cc1`, `N#C/C(=C\c1c(N2CCC(C(N)=O)CC2)nc2ccccn2c1=O)S(=O)(=O)c1ccccc1` is lower in “hERG current change (%, negative = inhibition) at 10uM” value: 5.58% for the first, -4.45% for the second.

Compared with `COc1ccc(CN(C(=O)CNC(=O)c2ccco2)C(C(=O)NC2CCCC2)c2ccco2)cc1` (stereo not drawn), `COC(=O)c1ccc(COc2ccccc2/C=C/C(=O)c2ccc(OCC(=O)O)cc2)cc1` is higher in “hERG current change (%, negative = inhibition) at 10uM” value: -15.9% for the first, 3.76% for the second.

First: COc1ccccc1OCc1nnc(SCC(=O)NCc2ccco2)n1-c1ccccc1
Second: COc1ccc2c(c1OC)C(=O)OC2c1c(O)nc(SC)n(-c2ccccc2)c1=O (stereo not drawn)
The “hERG current change (%, negative = inhibition) at 10uM” value of the first is lower: -9.19% for the first, -2.74% for the second.

First: COc1ccc(N2CCN(CCC3Oc4cc([N+](=O)[O-])ccc4NC3=O)CC2)cc1 (stereo not drawn)
Second: COc1ccc(-c2cc(C)no2)cc1S(=O)(=O)N1CCN(c2ccc([N+](=O)[O-])cc2)CC1
The “hERG current change (%, negative = inhibition) at 10uM” value of the first is higher: -19.1% for the first, -76.2% for the second.

First: CCOC(=O)COc1coc(CN2CCN(c3ccc(F)cc3)CC2)cc1=O
Second: CCc1ccc(-c2cc(C)no2)cc1S(=O)(=O)N1CCN(c2ccc(F)cc2)CC1
The “hERG current change (%, negative = inhibition) at 10uM” value of the first is lower: -19.4% for the first, 7.09% for the second.

Going from `CS(=O)(=O)c1ccc2nc(NC(=O)c3cc(-c4ccccc4)nn3-c3ccccc3)sc2c1` to `O=C(c1ccc(-c2ccccc2)cc1)N1CCN(c2ccccn2)CC1`, the “hERG current change (%, negative = inhibition) at 10uM” value falls from 8.38% to -36.4%.

Compared with `CN(C)c1nc(N)nc(-c2nc3ccccc3s2)n1`, `Cc1noc(C)c1S(=O)(=O)N1CCN(c2ccccc2)CC1` is lower in “hERG current change (%, negative = inhibition) at 10uM” value: -3.77% for the first, -5.33% for the second.

Going from `COc1ccc2c(c1OC)C(=O)OC2c1c(O)n(C2CCCCC2)c(=O)[nH]c1=O` (stereo not drawn) to `COc1ccc2c(c1OC)C(=O)OC2c1c(O)n(Cc2ccc(F)cc2)c(=O)[nH]c1=O` (stereo not drawn), the “hERG current change (%, negative = inhibition) at 10uM” value rises from -68.8% to 3.09%.

First: Cc1noc(C)c1S(=O)(=O)N1CCN(c2ccc([N+](=O)[O-])cc2)CC1
Second: Cc1cc(-c2ccc(C)c(S(=O)(=O)N3CCN(c4ccc([N+](=O)[O-])cc4)CC3)c2)on1
The “hERG current change (%, negative = inhibition) at 10uM” value of the first is lower: -69% for the first, -67.8% for the second.

Compared with `COc1ccc(-c2cc(C)no2)cc1S(=O)(=O)N1CCCCC1`, `COc1ccc(-c2cc(C)no2)cc1S(=O)(=O)N1CCN(c2ccccn2)CC1` is lower in “hERG current change (%, negative = inhibition) at 10uM” value: 2.3% for the first, -63.7% for the second.

Going from `Cc1cc(-c2ccc(C)c(S(=O)(=O)N3CCN(c4ccccn4)CC3)c2)on1` to `CCc1ccc(-c2cc(C)no2)cc1S(=O)(=O)N1CCN(c2ccccn2)CC1`, the “hERG current change (%, negative = inhibition) at 10uM” value rises from -21.2% to 4.29%.

First: Cc1cc(-c2ccc(C)c(S(=O)(=O)N3CCN(c4ccc(F)cc4)CC3)c2)on1
Second: COc1ccc(-c2cc(C)no2)cc1S(=O)(=O)N1CCN(c2ccccc2F)CC1
The “hERG current change (%, negative = inhibition) at 10uM” value of the first is lower: -8.14% for the first, 3.36% for the second.

Going from `CN(CC(=O)Nc1cccc(F)c1)C(=O)c1ccncc1` to `COc1ccc(-c2cc(C)no2)cc1S(=O)(=O)N(C)c1cccc(C)c1`, the “hERG current change (%, negative = inhibition) at 10uM” value falls from 4.28% to -82.5%.

Compared with `CCOc1ccc(OCC)c(NC(=O)C2CCN(S(=O)(=O)c3c(C)[nH]c(=O)[nH]c3=O)CC2)c1`, `COc1ccc(-c2cc(C)no2)cc1S(=O)(=O)N(C)c1ccc(C)cc1` is lower in “hERG current change (%, negative = inhibition) at 10uM” value: 7.51% for the first, -29.6% for the second.

Compared with `CSc1nsc(SC)c1NC(=O)N1CCCC1`, `COc1ccc(-c2cc(C)no2)cc1S(=O)(=O)N(C)c1ccc(C)c(C)c1` is higher in “hERG current change (%, negative = inhibition) at 10uM” value: -13.1% for the first, -1.83% for the second.

Reference: paper PMC4336329 (PLoS ONE, 2015)
